From PubChem BioAssay
The source made the active and inactive calls.

Key:
[1] = system: Plasmodium falciparum Sir2 (PF13_0152, Sir2A); experiment: pfSir2 binders on small-molecule microarrays, primary screen, biochemical, small-molecule microarray, 635 nm fluorescence (AID 1098); conditions: small-molecule microarray binding, fluorescence 635 nm; higher = more signal;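 also: score merges spot fluorescence intensity with its signal-to-noise ratio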
[2] = small-molecule microarray binders of probe aDKK1, primary screen, biochemical, biotinylated probe, 635/667 nm fluorescence (AID 1099); conditions: higher = more signal;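 also: score merges 667nm spot fluorescence with signal to noise across triplicate slides; reference of the scale not given here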
[3] = small-molecule microarray binders of probe aCHRDL2, primary screen, biochemical, biotinylated probe, 635/667 nm fluorescence (AID 1100); conditions: higher = more signal
[4] = splicing luciferase reporter signal modulators, primary screen, spliceosome inhibition project, cell-based, HEK293, splice +/- reporter (AID 1101); conditions: luminescence, 24 h, higher = more signal, called active from +8 up or from −8 down;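 also: HEK293 cells carrying a splicing-competent luciferase reporter gene; test concentration not given here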
[5] = target: Fibroblast growth factor 10 (Homo sapiens) (UniProt O15520); experiment: FGF10 binders on small-molecule microarrays, primary screen, biochemical, small-molecule microarray, 635 nm fluorescence (AID 1102); conditions: FGF10 binding, fluorescence 635 nm, higher = more signal
Sequence of Fibroblast growth factor 10 (Homo sapiens) (O15520 whole entry, looked up): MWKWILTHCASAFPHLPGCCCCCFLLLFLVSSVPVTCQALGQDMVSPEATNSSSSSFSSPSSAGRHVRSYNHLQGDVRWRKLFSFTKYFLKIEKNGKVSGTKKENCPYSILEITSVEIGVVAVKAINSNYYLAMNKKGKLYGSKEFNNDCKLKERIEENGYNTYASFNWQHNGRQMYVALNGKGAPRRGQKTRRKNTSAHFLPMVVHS

[6] = system: glycogen synthase kinase-3 (GSK3A per assay name; protocol says GSK3B); experiment: GSK3 binders on small-molecule microarrays, primary screen, biochemical, small-molecule microarray, 635 nm fluorescence, GSK3A (AID 1103); conditions: small-molecule microarray binding, fluorescence 635 nm; higher = more signal; also: the record names both GSK3A and GSK3B
[7] = target: Epidermal growth factor receptor (Homo sapiens) (UniProt P00533); experiment: EGFR binders on small-molecule microarrays, primary screen, biochemical, small-molecule microarray, 635 nm fluorescence (AID 1104); conditions: EGFR binding, higher = more signal;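 also: score merges 667 nm emission intensity with spot signal to noise over triplicate slides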
Sequence of Epidermal growth factor receptor (Homo sapiens) (P00533 whole entry, looked up): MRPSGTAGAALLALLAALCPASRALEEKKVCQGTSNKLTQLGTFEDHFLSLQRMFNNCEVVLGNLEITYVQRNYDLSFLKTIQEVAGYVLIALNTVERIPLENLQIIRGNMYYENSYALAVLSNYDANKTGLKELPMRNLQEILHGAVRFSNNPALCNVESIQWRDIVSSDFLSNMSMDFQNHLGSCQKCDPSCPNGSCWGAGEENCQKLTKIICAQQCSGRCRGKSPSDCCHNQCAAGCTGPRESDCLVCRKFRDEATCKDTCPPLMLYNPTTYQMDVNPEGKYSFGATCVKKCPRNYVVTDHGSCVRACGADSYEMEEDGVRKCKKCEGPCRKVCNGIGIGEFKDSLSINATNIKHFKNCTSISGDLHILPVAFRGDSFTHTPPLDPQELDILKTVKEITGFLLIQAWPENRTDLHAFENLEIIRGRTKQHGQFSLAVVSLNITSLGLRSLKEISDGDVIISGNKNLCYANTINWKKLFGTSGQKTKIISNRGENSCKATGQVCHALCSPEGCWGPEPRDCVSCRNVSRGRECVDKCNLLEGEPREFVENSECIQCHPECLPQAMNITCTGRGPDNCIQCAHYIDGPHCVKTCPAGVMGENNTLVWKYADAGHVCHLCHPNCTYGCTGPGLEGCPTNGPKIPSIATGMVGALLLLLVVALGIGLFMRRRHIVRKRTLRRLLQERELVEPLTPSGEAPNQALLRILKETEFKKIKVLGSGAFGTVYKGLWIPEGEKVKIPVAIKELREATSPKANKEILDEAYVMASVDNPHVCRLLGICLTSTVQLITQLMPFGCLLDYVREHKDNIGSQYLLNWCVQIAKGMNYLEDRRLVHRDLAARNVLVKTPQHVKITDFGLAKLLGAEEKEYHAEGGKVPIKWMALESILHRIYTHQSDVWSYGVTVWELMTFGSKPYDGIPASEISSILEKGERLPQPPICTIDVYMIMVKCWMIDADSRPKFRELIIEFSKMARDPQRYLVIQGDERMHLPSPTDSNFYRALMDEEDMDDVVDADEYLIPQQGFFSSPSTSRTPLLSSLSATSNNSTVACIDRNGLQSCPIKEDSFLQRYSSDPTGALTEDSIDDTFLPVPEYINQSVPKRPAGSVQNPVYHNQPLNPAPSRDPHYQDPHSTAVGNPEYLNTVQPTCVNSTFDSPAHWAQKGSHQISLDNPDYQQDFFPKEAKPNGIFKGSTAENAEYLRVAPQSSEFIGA

[8] = target: Follistatin-related protein 3 (Homo sapiens) (UniProt O95633); experiment: FSTL3 binders on small-molecule microarrays, primary screen, biochemical, small-molecule microarray, 635 nm fluorescence (AID 1105); conditions: FSTL3 binding, higher = more signal;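 also: score merges emission near 667 nm and signal to noise per printed spot across three slides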
Sequence of Follistatin-related protein 3 (Homo sapiens) (O95633 whole entry, looked up): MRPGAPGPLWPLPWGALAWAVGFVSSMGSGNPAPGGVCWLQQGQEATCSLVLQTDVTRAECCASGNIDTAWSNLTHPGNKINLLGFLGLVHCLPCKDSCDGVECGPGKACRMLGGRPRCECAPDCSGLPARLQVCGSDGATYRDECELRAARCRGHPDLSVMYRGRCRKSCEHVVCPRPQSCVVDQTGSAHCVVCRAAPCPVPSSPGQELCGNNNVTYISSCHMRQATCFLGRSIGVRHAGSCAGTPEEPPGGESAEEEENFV

[9] = target: Dickkopf-related protein 1 (Homo sapiens) (UniProt O94907); experiment: DKK1 binders on small-molecule microarrays, primary screen, biochemical, small-molecule microarray, 635 nm fluorescence scan (AID 1106); conditions: DKK1 binding, higher = more signal;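 also: score merges emission near 667 nm with signal to noise over three replicate slides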
Sequence of Dickkopf-related protein 1 (Homo sapiens) (O94907 whole entry, looked up): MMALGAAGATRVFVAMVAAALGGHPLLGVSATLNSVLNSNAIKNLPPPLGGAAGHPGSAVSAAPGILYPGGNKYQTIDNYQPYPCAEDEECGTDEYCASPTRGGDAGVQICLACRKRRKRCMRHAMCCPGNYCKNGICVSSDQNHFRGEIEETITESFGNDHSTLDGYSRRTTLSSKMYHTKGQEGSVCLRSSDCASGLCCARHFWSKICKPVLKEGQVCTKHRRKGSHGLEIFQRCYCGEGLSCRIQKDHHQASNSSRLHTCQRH

[10] = system: Inhibin beta A chain (activin A); experiment: INHBA (activin A) binders on microarrays, primary screen, biochemical, small-molecule microarray, 635 nm fluorescence scan (AID 1107); conditions: small-molecule microarray binding, higher = more signal;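 also: mouse activin A protein probed at 4.33 µg/mL on printed slides; score merges bound-protein fluorescence near 667 nm with spot signal-to-noise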

Row | SMILES | composite z-score [1] | composite z-score [2] | composite z-score [3] | z-score [4] | composite z-score [5] | composite z-score [6] | composite z-score [7] | composite z-score [8] | composite z-score [9] | composite z-score [10]
1 | CC1CC/C=C\[C@H]2OC34C=CCN(CCN5CCOCC5)C(=O)[C@H]3N(CCO)C(=O)[C@@H]4C2C(=O)O1 (stereo not given in full) | -0.778 | -0.31 | 0.293 | -0.81 (inactive) | -0.992 | -0.831 | -0.707 | -0.781 | -0.137 | 0.761
2 | O=C1NC(=O)C2C1C=CC(C(O)c1ccc(Br)cc1)N2Nc1ccccn1 (stereo not given) | 0.246 | 0.71 | 0.662 | -0.141 (inactive) | 0.557 | 0.389 | 0.12 | 0.28 | 1.27 | 1.37
3 | CC=CC(O)C1C=CC2C(=O)N(c3ccccc3)C(=O)C2N1Nc1ccccc1 (stereo not given) | 1.37 | 0.864 | 0.882 | -0.0227 (inactive) | 1.11 | 1.29 | 0.247 | 1.36 | 0.239 | 0.871
4 | C=CCNC(=O)[C@@H]1[C@H]2C(=O)O[C@H](c3ccccc3)[C@H](c3ccccc3)N2[C@H](c2ccc(OCCO)cc2)[C@@]12C(=O)N(C(=O)OCCOC)c1ccc(C#CC3=CCCCC3)cc12 | 1.11 | 0.331 | -0.112 | -0.57 (inactive) | 0.957 | 1.28 | 0.552 | 1.06 | 0.44 | 0.726
5 | CO[C@H]1O[C@H](CO)[C@@H](OC(=O)Nc2ccc(C(F)(F)F)cc2)[C@H](OC(=O)Nc2ccc3c(c2)OCO3)[C@H]1OC(=O)Nc1ccc2c(c1)OCO2 | 1.5 | 0.517 | 0.63 | -0.412 (inactive) | 0.844 | 1.28 | -0.279 | 0.871 | 0.214 | 0.483
6 | C[C@]1(C(=O)O)c2ccccc2C(=O)N(Cc2ccccc2)[C@H]1c1ccc(CO)cc1 | 1.51 | 0.44 | 1.11 | -0.602 (inactive) | -1.97 | -1.83 | -1.63 | -1.38 | -1.64 | 0.463
7 | O=C1C2C=CC(C(O)c3cc(C(F)(F)F)cc(C(F)(F)F)c3)N(Nc3ccc([N+](=O)[O-])cc3)C2C(=O)N1c1ccccc1 (stereo not given) | 0.905 | 0.359 | 0.499 | 0.765 (inactive) | 0.902 | 1.34 | 0.437 | 1.39 | -0.246 | -0.0083
8 | CC(C)CN1C(=O)[C@@]2(Cc3ccccc31)c1ccccc1C(=O)N(Cc1ccccc1C(F)(F)F)[C@H]2c1ccc(CO)cc1 | 0.957 | -0.0363 | 0.223 | -0.596 (inactive) | -0.621 | -1.59 | -0.478 | -0.676 | -1.05 | 0.731
9 | Cc1ccc(F)cc1S(=O)(=O)N[C@@H]1CCN(Cc2ccc(OC(C)C)cc2)C1 | -0.38 | -0.428 | -0.272 | 2.97 (inactive) | -0.514 | -0.654 | -0.662 | -0.746 | 0.183 | 0.834
10 | C=C(/C(=C/C[C@@H](OC(=O)c1ccncc1)c1ccccc1OCCO)c1cc(C(=O)OC)ccc1OC)C(C)C | 1.04 | -0.223 | -0.151 | -1.25 (inactive) | 1.12 | 0.759 | 0.228 | 0.467 | 0.328 | 0.787
11 | C=CCOC(=O)[C@@H]1[C@H]2C(=O)O[C@H](c3ccccc3)[C@H](c3ccccc3)N2[C@H](c2ccc(OCCOC(=O)[C@H]3C[C@H]4C(=O)N[C@@H](CC(C)C)C(=O)N4[C@H]3c3ccc(O)cc3)cc2)[C@@]12C(=O)Nc1ccc(I)cc12 | 1.25 | 0.198 | -0.093 | 0.242 (inactive) | 1.4 | 1.32 | 1.08 | 1.51 | 0.931 | 0.463
12 | CCOC(=O)C[C@H]1[C@H](OC(=O)Cc2ccc3c(c2)OCO3)[C@@H](NC(=O)C2CCCCC2)c2cc(OCCCO)ccc2N1C(=O)c1ccc2ccccc2n1 | 0.774 | 0.034 | -0.529 | -1.49 (inactive) | 1.47 | 0.72 | 0.713 | 1.18 | 1.65 | 0.0341
13 | CC(C)(C)OC(=O)CC[C@]1(C(=O)N2CCOCC2)N=C(c2ccc(OCCCO)cc2)O[C@H]1c1ccccc1 | 1.65 | 0.126 | 0.417 | 0.12 (inactive) | 1.05 | 0.488 | -0.433 | 0.0033 | -0.158 | 0.456
14 | C=CC[C@@H](OC(=O)Nc1ccc(OC)cc1)c1ccc(OCCO)cc1 | 0.468 | -0.211 | 0.979 | -0.694 (inactive) | -1.77 | -0.711 | -1.99 | -0.993 | -2.37 | -2.6
15 | COCCCNC(=O)[C@]1(Cc2ccccc2N=[N+]=[N-])N=C(c2ccc(OCCCO)cc2)O[C@@H]1c1ccccc1N=[N+]=[N-] | 0.707 | 0.609 | 0.942 | 1.93 (inactive) | 0.955 | 0.353 | -0.287 | 0.219 | -0.589 | 0.738
16 | CCOC(=O)[C@H]1C/C=C/C[C@H](C(=O)OCC)C(=O)O[C@H]2[C@@H](OC)O[C@H](CO)[C@@H](OC(=O)Nc3ccc(OC)cc3)[C@@H]2OC1=O | 0.692 | 0.481 | 0.564 | 0.0675 (inactive) | 1 | 1.03 | 0.368 | 1.29 | 0.46 | 0.467
17 | O=C1NC(=O)C2C1C=CC(C(O)c1cc(C(F)(F)F)cc(C(F)(F)F)c1)N2Nc1ccc(Cl)cc1Cl (stereo not given) | 0.314 | 0.853 | 0.824 | 0.916 (inactive) | 0.336 | -0.514 | -0.66 | -0.0146 | -0.953 | 0.701
18 | CC(C)OC(=O)CC(=O)CC(O)c1cccc(C#N)c1 (stereo not given) | 0.431 | 0.662 | 1.04 | -1.69 (inactive) | 0.632 | 0.646 | 0.23 | 0.74 | -0.618 | 0.964
19 | COCCOC(=O)N1C(=O)[C@@]2(c3cc(C#Cc4ccc(OC)cc4)ccc31)[C@H](C(=O)N1CCN(c3ncccn3)CC1)[C@H]1C(=O)O[C@H](c3ccccc3)[C@H](c3ccccc3)N1[C@@H]2c1ccccc1OCCO | 0.625 | -0.0221 | 0.221 | -0.562 (inactive) | 0.343 | -0.142 | 0.139 | -0.181 | -0.163 | 0.443
20 | NCCCCCNC(=O)[C@@H]1C[C@@H]2C(=O)N[C@@H](CCCCN)C(=O)N2[C@@H]1c1cccc(OCCO)c1 | 0.858 | 1.24 | 0.826 | -0.107 (inactive) | 0.699 | 0.642 | -0.0511 | 1.44 | 0.969 | 0.428
21 | C=C(CCCC)/C(=C/C[C@@H](OC(C)=O)c1ccc(CO)o1)c1cc(C(=O)OC)ccc1OC | 0.416 | -0.198 | -0.549 | 1.32 (inactive) | 1.19 | 1.13 | 0.0789 | 1.4 | 0.543 | 0.207
22 | C#CCNC(=O)[C@H](Cc1ccccc1)NC(=O)[C@@H](N=[N+]=[N-])C(C)C | 0.435 | -0.218 | -0.503 | 0.177 (inactive) | 0.18 | 0.596 | 0.398 | 0.335 | 0.654 | 0.554
23 | COCC(=C=CC[C@H](O)c1cccc(OCCO)c1)C[C@H](O)c1ccccn1 | 0.543 | 0.161 | -0.173 | -1 (inactive) | 1.3 | -0.214 | -0.366 | -0.0496 | 0.354 | 0.281
24 | CC(C)(C)OC(=O)CC[C@]1(C(=O)NCCN2CCOCC2)N=C(c2ccc(OCCCO)cc2)O[C@H]1c1ccccc1 | 1 | 0.214 | 0.93 | 0.66 (inactive) | -0.426 | -1.04 | -0.174 | -0.713 | -1.02 | 0.992
25 | Cc1c(NC(=O)/C(C#N)=C/C=C/c2ccc(N(C)C)cc2)c(=O)n(-c2ccccc2)n1C | 0.917 | 0.735 | 0.294 | -0.0455 (inactive) | 0.89 | 1.02 | 0.994 | 0.788 | 0.646 | 1.08
26 | C[C@@H]1ON(c2ccc(C(=O)OC(C)(C)C)cc2)[C@H](c2ccc(Br)cc2)[C@H]1C(=O)N1C(=O)OC[C@H]1Cc1ccccc1 | 0.992 | -0.0749 | -0.17 | -0.65 (inactive) | 1.17 | 1.31 | 0.701 | 1.21 | 1.11 | -0.109
27 | COCCOC(=O)N1C(=O)[C@@]2(c3cc(C#CC4(O)CCCCCC4)ccc31)[C@H](C(N)=O)[C@H]1C(=O)O[C@H](c3ccccc3)[C@H](c3ccccc3)N1[C@@H]2c1ccc(O)cc1 | 1.16 | -0.116 | -0.0074 | -0.538 (inactive) | 1.09 | 1.01 | 0.406 | 1.28 | 0.489 | 0.496
28 | COCCOC(=O)N1C(=O)[C@@]2(c3cc(C#CC4(O)CCCCCC4)ccc31)[C@H](c1ccccc1OCCO)N1[C@H](c3ccccc3)[C@H](c3ccccc3)OC(=O)[C@H]1[C@@H]2C(N)=O | 0.651 | 0.255 | 0.0813 | -0.349 (inactive) | 0.804 | 1.28 | 0.442 | 1.14 | 1.06 | -0.132
